The results in this text go back to PubChem BioAssay.

Test [1] relates to TRPC4 beta (transient receptor potential cation channel C4), mouse. As to the kind of experiment: TRPC4 cation channel opening, retest – cell-based, Fluo4 calcium, HEK293 TRPC4beta/mu-opioid, duplicates, 10 µM, confirmation (AID 2426;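 active = fluorescence ratio normalized to control raised more than 50% in primary screen plus both repeat runs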). Conditions: Fluo4 calcium fluorescence, at 10 µM; active compounds read high.
Test [2] has as its system transient receptor potential cation channel C4 beta (TRPC4), mouse. Put plainly: TRPC4 cation channel opening, second retest – cell-based, second round, Fluo4, HEK293 TRPC4beta/mu-opioid, 1 µM, confirmation (AID 2461;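 active = primary screen active and over 50% activation in each of two duplicate runs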). Conditions: Fluo4 calcium fluorescence, at 1 µM; active compounds read high.
Test [3] relates to TRPC4 (transient receptor potential cation channel C4 beta), mouse. As to the kind of experiment: potentiation of DAMGO EC20 TRPC4 response – cell-based, second round, Fluo-4, HEK293 TRPC4beta/mu-opioid, 1 µM, confirmation (AID 2554;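 active = primary screen hit whose fluorescence ratio, in both repeats, exceeds the weak agonist control mean by 3 SD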). To be noted: DAMGO EC20, Fluo-4 calcium flux, at 1 µM; active compounds read high.
In test [4] the test system is TRPC4 beta (transient receptor potential cation channel C4), mouse. As to the kind of experiment: potentiation of DAMGO EC20 TRPC4 response – cell-based, Fluo-4, HEK293 TRPC4beta/mu-opioid, confirmation (AID 2555;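 active = primary screen hit whose calcium fluorescence ratio, in both repeats, exceeds the weak agonist control mean by 3 SD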). To be noted: DAMGO EC20, Fluo-4 calcium flux, at 10 µM; active compounds read high.
Test [5] deals with Short transient receptor potential channel 4 (Mus musculus) (UniProt Q9QUQ5). As to the kind of experiment: blockers of DAMGO-evoked TRPC4 calcium flux – cell-based, Fluo4, HEK293 TRPC4beta/mu-opioid, confirmation (AID 2636;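 active = calcium signal cut by more than 3 SD below the full-agonist control yet still positive, in both repeats and the earlier primary screen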). To be noted: at 10 µM; active compounds read high.
For test [6] the target is unchanged. Put plainly: blockers of DAMGO-evoked TRPC4 calcium flux – cell-based, second round, Fluo4, HEK293 TRPC4beta/mu-opioid, 1 µM, confirmation (AID 2637;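 active = calcium signal ratio cut to more than 3 SD under the fully stimulated control mean yet still positive, in both repeats and the primary screen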;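 as to inhibition: percent of integrated ratio relative to wells lacking test compound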). Conditions: at 1 µM; active compounds read high.
Test [7] has the same target. Put plainly: calcium entry via TRPC4 opening agents – cell-based, HEK293 TRPC4/mu-opioid, Fluo-4 calcium, dose response (AID 434937;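 active = primary screen activator hit with a dose response curve and TRPC4 channel activation at any tested dose; inactive = no activation, no dose response, or not a primary hit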).
The target is the same in test [8]. As to the kind of experiment: potentiation of DAMGO-evoked TRPC4 calcium signal – cell-based, HEK293 TRPC4/mu-opioid, Fluo-4 calcium, EC20 DAMGO, dose response (AID 434941;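 active = earlier screen potentiator hit that boosts the TRPC4 ion channel at some dose, with a dose response; inactive = no potentiation, no dose response, or not a prior hit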;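 also: calcium entry triggered by an EC20 dose of DAMGO at the co-expressed mu-opioid receptor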).
The target in test [9] is Short transient receptor potential channel 6 (Mus musculus) (UniProt Q61143). Put plainly: TRPC6 blockade by TRPC4 inhibitor hits – cell-based, HEK293, membrane potential dye, duplicate, selectivity assay for TRPC4 inhibitor project, confirmation (AID 434948;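 active = active in primary screen and both duplicates, each dropping signal beyond three positive-control SD with fluorescence still positive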). To be noted: HEK293 TRPC6, membrane potential dye fluorescence, at 10 µM, stimulated with maximal-effect acetylcholine; active compounds read high.

Test [10] shares this target. Put plainly: TRPC6 opening by TRPC4 activator hits – cell-based, HEK293, membrane potential dye, duplicate, selectivity assay for TRPC4 activator project, confirmation (AID 434950;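 active = membrane potential signal rise above negative control mean plus 3 SD in both duplicates, also active in the earlier TRPC4 screen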). Conditions: HEK293 TRPC6, membrane potential fluorescence, at 10 µM; activation: active compounds read high; outcome: activation.
The target is the same in test [11]. Put plainly: positive modulators of mouse TRPC6 channel – HEK293 cells, membrane potential dye, duplicate, selectivity assay for TRPC4 potentiator project, confirmation (AID 434952). Conditions: HEK293 TRPC6, membrane potential dye fluorescence, at 10 µM, maximal acetylcholine added after compound; active compounds read high.
Test [12] addresses Short transient receptor potential channel 4 (Mus musculus) (UniProt Q9QUQ5). As to the kind of experiment: calcium flux activators in TRPC4/5HT1a cells, counter-screen for TRPC4 activator project, cell-based, second counter screen, HEK293 TRPC4/5HT1a, Fluo-4 (AID 434977;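 active = calcium signal rise above buffer-control mean plus 5 SD in both duplicates, and also a hit in the primary screen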). To be noted: Fluo-4 calcium flux, at 10 µM; active compounds read high.
Test [13] in a line: serotonin-gated TRPC4 signal block – cell-based, second counter screen, HEK293 TRPC4/5HT1a, Fluo-4, counter-screen for TRPC4 inhibitor project, confirmation (AID 434978;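 active = primary screen active whose calcium signal fell more than 3 SD beyond the full-serotonin control mean in both duplicate plates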;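 as to outcome: serotonin given first at submaximal then at maximal dose after compound preincubation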). Conditions: Fluo-4 calcium flux, at 10 µM, serotonin added to trigger calcium flux; active compounds read high.
The test system of test [14] is TRPC4 (mouse), co-expressed with 5HT1a in HEK293. As to the kind of experiment: enhancement of serotonin-evoked TRPC4 response – cell-based, second counter screen, HEK293 TRPC4/5HT1a, Fluo-4, counter-screen for TRPC4 potentiator project, confirmation (AID 434979;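 active = signal rise over 3 SD above mean of control wells given weak agonist, in both repeats and first screen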). Conditions: Fluo-4 calcium flux, at 10 µM, serotonin added at its EC20 dose; active compounds read high.
Test [15] can be described thus: nonspecific calcium rise without TRPC4 – cell-based, HEK293 mu-opioid receptor line, counter-screen for TRPC4 activator project, confirmation (AID 449723;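 active = hit in primary screen, with calcium signal over 5 SD above buffer well mean in both duplicates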;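 also: counter screen cells carry the mu-opioid receptor alone and lack TRPC4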). Conditions: HEK293 mu-opioid cells, Fluo-4 calcium fluorescence, at 10 µM; active compounds read high.
Test [16] can be described thus: nonspecific potentiation of DAMGO calcium response – cell-based, HEK293 mu-opioid receptor line, counter-screen for TRPC4 allosteric potentiator project, confirmation (AID 449724;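 active = calcium signal rise more than 3 SD above the low-dose agonist control mean, in both duplicate plates and the primary screen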;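 also: HEK293 cells carrying mu-opioid receptor only with no TRPC4 channel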). Conditions: HEK293 mu-opioid receptor cells, Fluo-4 calcium flux, at 10 µM, compound added before EC20 DAMGO stimulus; active compounds read high.

For part of these data: Measured potencies and affinities stand elsewhere. The source made the active and inactive calls.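 The calls were made as follows, unless noted: active = compound raising the membrane signal above positive-control mean plus 3 SD in both repeats, and a primary screen hit; inactive = the rest.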

Chain of Short transient receptor potential channel 4 (Mus musculus) (Q9QUQ5 whole entry, looked up): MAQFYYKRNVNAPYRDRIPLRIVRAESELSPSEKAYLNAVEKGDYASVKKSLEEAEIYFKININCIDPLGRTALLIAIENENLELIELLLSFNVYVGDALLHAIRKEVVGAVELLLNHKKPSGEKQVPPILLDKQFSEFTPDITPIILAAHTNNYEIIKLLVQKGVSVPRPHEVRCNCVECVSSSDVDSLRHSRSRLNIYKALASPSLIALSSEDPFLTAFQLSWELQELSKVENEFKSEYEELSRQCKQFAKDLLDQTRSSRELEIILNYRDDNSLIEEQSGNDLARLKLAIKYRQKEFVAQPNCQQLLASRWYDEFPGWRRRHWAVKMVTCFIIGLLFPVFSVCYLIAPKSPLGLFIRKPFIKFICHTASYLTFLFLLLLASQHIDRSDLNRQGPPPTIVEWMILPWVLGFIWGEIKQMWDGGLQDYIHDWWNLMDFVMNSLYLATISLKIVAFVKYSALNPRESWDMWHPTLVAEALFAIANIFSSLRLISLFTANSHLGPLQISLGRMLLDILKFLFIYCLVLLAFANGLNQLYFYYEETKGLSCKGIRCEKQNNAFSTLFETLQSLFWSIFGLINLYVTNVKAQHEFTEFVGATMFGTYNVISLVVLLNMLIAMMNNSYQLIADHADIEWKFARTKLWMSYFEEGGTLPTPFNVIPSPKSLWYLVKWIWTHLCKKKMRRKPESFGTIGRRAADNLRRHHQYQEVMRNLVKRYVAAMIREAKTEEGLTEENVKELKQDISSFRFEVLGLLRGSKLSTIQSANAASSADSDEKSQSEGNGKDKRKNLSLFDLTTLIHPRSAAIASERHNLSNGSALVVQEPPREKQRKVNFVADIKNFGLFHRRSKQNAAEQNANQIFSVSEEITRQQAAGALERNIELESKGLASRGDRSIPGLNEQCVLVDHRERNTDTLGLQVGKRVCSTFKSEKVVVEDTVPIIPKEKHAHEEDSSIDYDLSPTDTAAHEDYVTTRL
Chain of Short transient receptor potential channel 6 (Mus musculus) (Q61143 whole entry, looked up): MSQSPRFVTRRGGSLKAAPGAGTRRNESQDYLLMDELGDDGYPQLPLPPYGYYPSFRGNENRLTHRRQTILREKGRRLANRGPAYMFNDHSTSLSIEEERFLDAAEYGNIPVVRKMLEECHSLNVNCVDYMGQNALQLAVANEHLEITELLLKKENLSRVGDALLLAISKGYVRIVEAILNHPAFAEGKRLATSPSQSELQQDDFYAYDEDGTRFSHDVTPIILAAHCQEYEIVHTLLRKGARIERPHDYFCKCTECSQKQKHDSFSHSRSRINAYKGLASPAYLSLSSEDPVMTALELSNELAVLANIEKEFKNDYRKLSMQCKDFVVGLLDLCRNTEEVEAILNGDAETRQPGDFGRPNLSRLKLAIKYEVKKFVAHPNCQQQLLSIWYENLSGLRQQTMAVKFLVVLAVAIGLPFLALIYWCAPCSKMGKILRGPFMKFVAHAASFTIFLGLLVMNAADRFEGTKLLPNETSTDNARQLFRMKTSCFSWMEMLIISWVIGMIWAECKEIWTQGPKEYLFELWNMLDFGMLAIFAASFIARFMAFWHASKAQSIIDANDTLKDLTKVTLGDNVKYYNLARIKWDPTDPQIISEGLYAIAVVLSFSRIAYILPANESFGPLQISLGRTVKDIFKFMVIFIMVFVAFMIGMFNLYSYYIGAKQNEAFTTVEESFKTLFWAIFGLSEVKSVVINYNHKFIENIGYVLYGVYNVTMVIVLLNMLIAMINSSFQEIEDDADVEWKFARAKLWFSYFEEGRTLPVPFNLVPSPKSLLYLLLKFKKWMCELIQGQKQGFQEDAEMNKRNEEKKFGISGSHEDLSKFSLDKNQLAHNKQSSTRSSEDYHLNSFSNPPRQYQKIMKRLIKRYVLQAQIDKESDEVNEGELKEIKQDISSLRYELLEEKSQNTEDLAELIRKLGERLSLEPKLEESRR

For `Cc1[nH]c2ccc(C(=O)OC(C)C(=O)N(C)c3ccccc3)cc2c1C` (stereo not given), the result in test [1], in test [2], in test [3], in test [4], in test [5] and in [6] was inactive. Further, the result in test [7], in test [8], in test [9], in [10], in [11] and in test [12] was inactive. For the same molecule, the outcome in test [13], in test [14], in [15] and in [16] was inactive.

Consider `CCOc1ccc(Br)cc1/C=N/O`, for which the outcome in [1], in test [2], in test [3], in test [4], in [6] and in test [7] was inactive. Further, the result in test [8], in [10], in [11], in [12], in [14] and in test [15] was inactive. Besides, the result in test [16] was inactive. The inhibition in test [5] was 90% (active); in test [9] it was 27.5% (active); in [13] it was 29.2% (active).

For the molecule `O=C(C[n+]1cccc(CNC(=O)c2ccc(OC(F)F)cc2)c1)Nc1ccc(SC(F)F)cc1`, the outcome in [1], in test [2], in test [3], in test [4], in test [6] and in [7] was inactive. Also, the outcome in test [8], in test [9], in test [10], in test [11], in [12] and in test [13] was inactive. Moreover, the result in [14], in [15] and in [16] was inactive. For the same molecule, in test [5], the inhibition was 94% (active).

Turning to `Cc1cc(Nc2ccc(C)c(C)c2)c2ccccc2n1`, the result in [1], in [2], in [3], in test [4], in test [7] and in test [8] was inactive. Also, the result in test [10], in [11], in test [12], in test [14], in test [15] and in test [16] was inactive. Moreover, the inhibition is 99% (active) in [5], 42% (active) in [6], 35.5% (active) in [9] and 30.8% (active) in test [13].

In the case of `Cn1c(=O)c2c(nc(SCc3cccnc3)n2Cc2ccc(F)cc2)n(C)c1=O`, the outcome in test [1], in test [2], in test [3], in [4], in test [6] and in test [7] was inactive. Also, the outcome in [8], in test [9], in test [10], in [11], in test [12] and in test [14] was inactive. Moreover, the result in test [15] and in test [16] was inactive. Also, the inhibition in test [5] is 79% (active); in test [13], 22.8% (active).

Regarding `COc1ccc2c(c1)C=C(CN1CCC(CO)(CCc3ccccc3)CC1)CO2`, the result in test [1], in [2], in test [3], in test [4], in [6] and in test [7] was inactive. Besides, the outcome in test [8], in [9], in [10], in test [11], in [12] and in test [14] was inactive. Further, the outcome in test [15] and in [16] was inactive. Further, the values for the inhibition in test [5] and in test [13] were 102% (active) and 35.7% (active), respectively.

As to `Cc1nc2ccccc2n1Cc1ccc(Br)cc1`, the result in test [1], in test [2], in test [3], in [4], in test [7] and in test [8] was inactive. The call in [9], in test [10], in [11], in [12], in test [14] and in [15] was inactive. The result in [16] was inactive. Also, the inhibition is 96% (active) in [5], 74% (active) in [6] and 9.19% (active) in [13].

Consider `O=C(COC(=O)c1c(Cl)cccc1Cl)Nc1ccccc1Br`, for which the result in test [1], in [2], in test [3], in test [4], in [6] and in test [7] was inactive. Besides, the result in [8], in [9], in test [10], in [11], in [12] and in test [14] was inactive. Further, the result in [15] and in [16] was inactive. Moreover, the results for the inhibition in [5] and in test [13] were 71% (active) and 29.5% (active), respectively.

`O=C(CN1CCCCC1)N1c2ccccc2Oc2ccccc21`: the result in test [1], in [2], in test [3], in test [4], in test [6] and in test [7] was inactive. Further, the result in test [8], in test [9], in test [10], in test [11], in test [12] and in test [14] was inactive. For the same molecule, the outcome in test [15] and in test [16] was inactive. For the same molecule, the values for the inhibition in test [5] and in test [13] were 95% (active) and 9.39% (active), respectively.

In the case of `COc1ccc(Cl)cc1N/C(N)=N/c1nc(C)cc(C)n1`, the outcome in test [1], in test [2], in test [3], in test [4], in [7] and in [8] was inactive. For the same molecule, the molecule was classed as inactive in test [10], in test [11], in test [12], in test [14], in test [15] and in test [16]. For the same molecule, the inhibition in test [5] was 94% (active); in test [6], 53% (active); in test [9] it was 58% (active); in test [13] it was 15.3% (active).

For the molecule `CCOC(=O)C1(CCOc2ccccc2)CCN(Cc2cccn2-c2ncccn2)CC1`, the result in test [1], in test [2], in test [3], in test [4], in test [7] and in [8] was inactive. The result in [10], in [11], in [12], in test [13], in [14] and in test [15] was inactive. Besides, in test [16], the outcome was inactive. The inhibition in test [5] was 86% (active); in [6], 43% (active); in test [9], 52.5% (active).

As for `O=C(COc1ccc(F)cc1)c1c(O)cc(O)cc1O`, the result in [1], in test [2], in test [3], in [4], in test [6] and in test [7] was inactive. Besides, the outcome in test [8], in test [9], in [10], in [11], in test [12] and in test [14] was inactive. For the same molecule, the result in test [15] and in test [16] was inactive. Moreover, the results for the inhibition in test [5] and in test [13] were 84% (active) and 36.3% (active), respectively.

Regarding `COc1ccc(SC[C@H](Cc2ccccc2)N2CCN(C)CCC2=O)cc1`, the result in test [1], in [2], in test [3], in test [4], in [7] and in [8] was inactive. Also, the molecule was classed as inactive in test [9], in test [10], in test [11], in test [12], in test [13] and in test [14]. In addition, the outcome in [15] and in test [16] was inactive. Moreover, the inhibition in [5] was 95% (active); in test [6], 40% (active).

Turning to `CCCCn1c2ccccc2c2nnc(SCCN3CCCCC3)nc21`, the result in test [1], in [2], in test [3], in [4], in test [6] and in test [7] was inactive. Besides, the outcome in test [8], in [10], in test [11], in [12], in test [14] and in test [15] was inactive. Besides, the outcome in [16] was inactive. In addition, the figures for the inhibition in [5], in [9] and in test [13] were 84% (active), 44.5% (active) and 31.3% (active), respectively.

`COc1ccc(C)cc1N(C(=O)c1snc(C(N)=O)c1N)C(C(=O)NC1CCCCC1)c1ccc(C)o1` (stereo not given): the result in test [1], in test [2], in test [3], in [4], in test [7] and in test [8] was inactive. Besides, the call in test [9], in [10], in test [11], in [12], in [14] and in test [15] was inactive. The result in test [16] was inactive. Further, the figures for the inhibition in [5], in [6] and in test [13] were 92% (active), 72% (active) and 19.6% (active), respectively.
